Where “and” joins values, the source holds several entries; their conditions need not be identical. Equal entries are not always repeated. Inconclusive results are not listed. More than one record can exist for a structure, and the calls need not agree. Calls of active or inactive are those of the source. Unless noted, calls come from the whole dose curve; as a rule, active = well fitted curve in the direction sought with a large enough effect; inconclusive = small, poorly fitted or top-dose-only effect, or another doubt; inactive = no such curve, though single readings can be large; an effect the other way counts as inactive or inconclusive.

For 21 molecules, Potency, Z-AUC and outcome results are on record in PubChem BioAssay (NCATS).

A short description of test [1]: qHTS to identify inhibitors of the type 1 interferon - major histocompatibility complex class I in skeletal muscle: primary screen against the NCATS Mechanism Interrogation Plate v5.0 (MIPE) Libary (AID 1347411). Note: nearly all actives have a fitted effect of over 65% in size. In a few lines: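 Immortalized human C25cl48 myoblasts with HiBit knocked into endogenous HLA-B*08:01 were stimulated with 4.0 ng/ml IFN-beta and exposed to compounds (11-point 1:3 titration, top 46 uM final) for 24 hrs at 37 C; HiBiT lytic luminescence measured.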

Test [2] in a line: Primary qHTS for inhibitors of nuclear receptor binding SET domain protein 2 (NSD2) in an isogenic RCH-ACV NSD2 p.E1099K mutant (9B) (AID 1645876). Note: nearly all actives have a fitted effect of over 70% in size. Note: potency is the fitted concentration of half-maximal effect. A general note: qHTS replaces the single test concentration by a dilution series.
The nature of test [3]: Primary qHTS for inhibitors of nuclear receptor binding SET domain protein 2 (NSD2) in an RCH-ACV wild type WT cells (2C) (AID 1645877). Note: nearly all actives have a fitted effect of over 70% in size. Note: potency is the fitted concentration of half-maximal effect.
Test [4] has as its target Phospholipid hydroperoxide glutathione peroxidase GPX4 (Homo sapiens) (UniProt P36969). As to the kind of experiment: Primary qHTS Assay for Inhibitors of Recombinant Selenoprotein Glutathione Peroxidase 4 (GPX4) (AID 1845192). Note: nearly all actives have a fitted effect of over 65% in size. Note: potency is the fitted concentration of half-maximal effect. The settings on record: outcome: dose series up to 50 µM unless noted. The essentials: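 GR-coupled assay: recombinant GPX4 preincubated 30 min with compound at room temperature; final 200 nM GPX4, 1 mM GSH, 0.5 mM cumene hydroperoxide, 0.5 mM NADPH, 100 nM GR, 0.01% BSA, pH 7.5 Tris. NADPH fluorescence (340/450 nm) read at 0 and 15 min.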

Test [5] can be described thus: qHTS drug screen for cell cycle checkpoint inhibitors in PARPi-resistant BRCA-mutant ovarian cancer cell lines. (AID 1963452; calls by dose curve; note: potency is the fitted concentration of half-maximal effect). The settings on record: PEO1/OlaR viability, CellTiter-Glo luminescence, 96 h; for Z-AUC: stronger effect = lower value. The essentials: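 PEO1, PEO4 and PEO1/OlaR ovarian cancer cells, 600 per well, exposed 96 h at 37C to a dilution series. Viability read by CellTiter-Glo luminescence, normalized to DMSO and empty wells; activity summarized as Z-AUC.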

Test [6] concerns the target Glutathione peroxidase 1 (Homo sapiens) (UniProt P07203). As to the kind of experiment: Primary qHTS Assay for Inhibitors of Recombinant Selenoprotein Glutathione Peroxidase 1 (GPX1) (AID 1845191). Note: nearly all actives have a fitted effect of over 65% in size. Note: potency is the fitted concentration of half-maximal effect. The essentials:
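GR-coupled assay: compounds preincubated 30 min at room temperature with GPX1, then reaction started with CHP; final 10 nM GPX1, 1 mM GSH, 0.5 mM CHP, 0.5 mM NADPH, 100 nM GR, 0.01% BSA, pH 7.5 Tris buffer. NADPH fluorescence (340/450 nm) read at 0 and 15 min.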

Setting [7] is: measured here: PEO1 parental Z-AUC.

Glutathione peroxidase 1 (Homo sapiens), sequence (P07203 whole entry, looked up): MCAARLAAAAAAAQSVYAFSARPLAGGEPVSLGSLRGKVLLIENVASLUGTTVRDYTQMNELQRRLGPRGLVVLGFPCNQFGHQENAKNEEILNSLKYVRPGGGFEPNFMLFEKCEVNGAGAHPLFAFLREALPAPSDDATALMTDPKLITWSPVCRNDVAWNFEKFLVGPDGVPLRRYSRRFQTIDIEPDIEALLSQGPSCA
Phospholipid hydroperoxide glutathione peroxidase GPX4 (Homo sapiens), sequence (P36969 whole entry, looked up): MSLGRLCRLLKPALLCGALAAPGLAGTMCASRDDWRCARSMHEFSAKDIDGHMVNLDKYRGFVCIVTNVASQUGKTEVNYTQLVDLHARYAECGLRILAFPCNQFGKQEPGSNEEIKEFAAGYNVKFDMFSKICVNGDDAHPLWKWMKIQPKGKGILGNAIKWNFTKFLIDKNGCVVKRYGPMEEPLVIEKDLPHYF

In the case of `O=C1OC2(CCC(C(=O)Nc3ccn(-c4ccccc4F)n3)CC2)c2cnccc21` (stereo not drawn), the Potency entry in test [1], in test [2], in test [3] and in test [4] was “inactive” throughout. Besides, the Z-AUC in test [5] was 0.0773 (inactive); in test [5] (setting [7]) it was 0.881; in test [5] (measured here: PEO4 Z-AUC) it was 0.97.
With `CC(C)(NS(=O)(=O)c1ccc2c(Cl)cnc(N=C(N)N)c2c1)C(=O)O`, the Potency result in test [1], in test [2] and in test [3] was “inactive” in each case. Besides, the Z-AUC is -0.917 (inactive) in test [5], 0.762 in test [5] (setting [7]) and 0.0928 in test [5] (measured here: PEO4 Z-AUC).
Turning to `C[C@]12CCC3[C@@H](CC[C@H]4NC(=O)C=C[C@]34C)[C@@H]1CC[C@@H]2C(=O)Nc1cc(C(F)(F)F)ccc1C(F)(F)F` (stereo partly drawn), the Potency entry in test [1], in test [2], in test [3] and in test [4] was “inactive” in each case. Besides, the Z-AUC in test [5] is -1.09 (inactive); in test [5] (setting [7]), -1.05; in test [5] (measured here: PEO4 Z-AUC), -1.07.
Consider `Cc1ccc(NS(=O)(=O)c2cccc(C#N)c2)c2[nH]cc(C#N)c12`, for which the Potency result in test [1] and in test [4] was “inactive” throughout. For the same molecule, the Potency in test [2] was 0.372 µM (active); in test [3], 0.417 µM (active). Also, the Z-AUC was -0.908 (inactive) in test [5], -1.02 in test [5] (setting [7]) and -1.95 in test [5] (measured here: PEO4 Z-AUC).
For the molecule `CCn1c(=O)c2c(nc(/C=C/c3ccc(OC)c(OC)c3)n2C)n(CC)c1=O`, the Potency entry in test [1], in test [2], in test [6] and in test [4] was “inactive” throughout. In addition, the Z-AUC in test [5] was 0.577 (inactive); in test [5] (setting [7]), 0.401; in test [5] (measured here: PEO4 Z-AUC) it was 0.882.
As to `CNS(=O)(=O)Nc1nccc(Cc2c(C)c3ccc(Oc4ncccn4)cc3oc2=O)c1F`, the Potency entry in test [1], in test [6] and in test [4] was “inactive” throughout. Moreover, the Potency in test [5] was 2.75 µM (active). Besides, the Z-AUC in test [5] (setting [7]) was -1.08; in test [5] (measured here: PEO4 Z-AUC) it was -1.84.
For the molecule `CCOc1ccc(-n2c([C@@H](C)N(Cc3cccnc3)C(=O)Cc3ccc(F)c(C(F)(F)F)c3)nc3ncccc3c2=O)cc1`, the Potency result in test [1], in test [6] and in test [4] was “inactive” in each case. The Potency in test [3] was 18.6 µM (active). Also, the Z-AUC in test [5] is 1.64 (inactive); in test [5] (setting [7]), 1.42; in test [5] (measured here: PEO4 Z-AUC), 1.34.
Consider `Cc1nc2cccc(N)c2c(=O)n1C1CCC(=O)NC1=O` (stereo not drawn), for which the Potency entry in test [1], in test [6] and in test [4] was “inactive” in each case. In addition, the Z-AUC in test [5] is 1.24 (inactive); in test [5] (setting [7]), 1.14; in test [5] (measured here: PEO4 Z-AUC), 1.38.
Consider `C=CC(=O)N1C[C@H](Nc2ncnc3[nH]ccc23)CC[C@@H]1C`, for which the Potency entry in test [1], in test [3] and in test [6] was “inactive” throughout. Also, the Z-AUC is -0.649 (inactive) in test [5], -0.501 in test [5] (setting [7]) and -0.666 in test [5] (measured here: PEO4 Z-AUC).
In the case of `Cc1ccc(NC(=O)[C@H]2CCCN(C(=O)c3c(C)cccc3F)[C@H]2c2ccc(NC3CCCC3)cc2)cc1C(F)(F)F`, the Potency entry in test [1], in test [3] and in test [6] was “inactive” throughout. The Z-AUC in test [5] was -0.612 (inactive); in test [5] (setting [7]), 0.0404; in test [5] (measured here: PEO4 Z-AUC), -0.339.
Turning to `Cn1nccc1Nc1nccc(-c2cc3c(s2)C(C)(C)N(CCN2CCOCC2)C3=O)n1`, the Potency result in test [1], in test [6] and in test [4] was “inactive” each time. For the same molecule, the results for the Z-AUC in test [5], in test [5] (setting [7]) and in test [5] (measured here: PEO4 Z-AUC) were -1.65 (inactive), -0.829 and -0.419, respectively.
For `C=CC(=O)Nc1cc(N2CCN(CC)CC2)ccc1Nc1cc(N(C)C(=O)Nc2c(Cl)c(OC)cc(OC)c2Cl)ncn1`, the Potency result in test [1], in test [6] and in test [4] was “inactive” each time. For the same molecule, the Z-AUC is 1.02 (inactive) in test [5], 0.686 in test [5] (setting [7]) and 0.736 in test [5] (measured here: PEO4 Z-AUC).
For the molecule `CCCN(CCC)C(=O)C1=Cc2ccc(-c3ccc(C(=O)N4CCCC4)cc3)cc2N=C(N)C1`, the Potency entry in test [1] is “inactive”. Also, in test [3], the Potency was 18.6 µM (active). Besides, the Z-AUC is 0.263 (inactive) in test [5], -0.15 in test [5] (setting [7]) and -0.0193 in test [5] (measured here: PEO4 Z-AUC).
Take `NS(=O)(=O)Oc1ccc2c3c(c(=O)oc2c1)CCCCC3`: in test [1], the Potency entry is “inactive”. Besides, the results for the Potency in test [6] and in test [4] were 4.09 µM (active) and 18 µM (active), respectively. Also, the Z-AUC is 0.451 (inactive) in test [5], 0.12 in test [5] (setting [7]) and -0.024 in test [5] (measured here: PEO4 Z-AUC).
In the case of Ac-PHSCN-NH2, the Potency entry in test [1], in test [6] and in test [4] was “inactive” each time. In addition, the Potency in test [3] was 23.5 µM (active). The Z-AUC in test [5] was -0.465 (inactive); in test [5] (setting [7]) it was 0.449; in test [5] (measured here: PEO4 Z-AUC) it was 0.654.
Take `CN(C)C(N)=NC(=N)N`: the result in test [1] and in test [5] was inactive. For the same molecule, the Potency result in test [6] was “inactive”. Moreover, in test [4], the outcome was “inactive [setting not given]”.
On to `COc1cc(-c2cn(C)c(=O)c3cnccc23)c(OC)cc1CN(C)C`, for which the Potency result in test [1] is “inactive”. Besides, the Potency in test [3] was 8.33 µM (active). Further, the figures for the Z-AUC in test [5], in test [5] (setting [7]) and in test [5] (measured here: PEO4 Z-AUC) were -0.443 (inactive), -0.655 and -0.662, respectively.
Take `C[C@H]1CN(C2COC2)CCN1c1ccc(Nc2cc(-c3ccnc(N4CCn5c(cc6c5CC(C)(C)C6)C4=O)c3CO)cn(C)c2=O)nc1`: the Potency entry in test [1], in test [6] and in test [4] was “inactive” throughout. Further, the Z-AUC in test [5] is -0.103 (inactive); in test [5] (setting [7]) it was 0.727; in test [5] (measured here: PEO4 Z-AUC), 0.518.
`N[C@@H]1CN(c2c(F)cc3c(=O)c(C(=O)O)cn([C@@H]4C[C@@H]4F)c3c2Cl)CC12CC2`: the Potency entry in test [1] and in test [3] was “inactive” throughout. Also, the Z-AUC was 0.751 (inactive) in test [5], 0.374 in test [5] (setting [7]) and 0.877 in test [5] (measured here: PEO4 Z-AUC).
On to `C=C1/C(=C/C=C2\CCCC3(C)[C@@H]([C@H](C)/C=C/C=C/C(O)(CC)CC)CC[C@@H]23)C[C@@H](O)C[C@@H]1O` (stereo partly drawn), for which the Potency result in test [1] and in test [6] was “inactive” throughout. In addition, the Potency in test [3] is 18.6 µM (active); in test [4], “inactive and 15.8 µM (active)”. Also, the Z-AUC in test [5] is -0.128 (inactive); in test [5] (setting [7]), -0.195; in test [5] (measured here: PEO4 Z-AUC), -0.444.
In the case of `CC(C)(c1ccc(OCC(O)CO)cc1)c1ccc(OCC(O)CCl)cc1` (stereo not drawn), the Potency entry in test [1], in test [6] and in test [4] was “inactive” each time. Moreover, the Z-AUC was 1.33 (inactive) in test [5], 0.733 in test [5] (setting [7]) and 1.22 in test [5] (measured here: PEO4 Z-AUC).
